B1: chr18:35731670:35731671:+_ENSMUSG00000037236_ENSMUST00000166793|perfect_dup|motif|central (ssRNA)
RNA: GGGAGUUCUACAGUCCGACGAUCUGACCCUGUGAGUCCCUACUGAGAGAUGACUGCUGGAAUGACUUGGACAUUGUAGAACGGGCUCUUGUCUAUUUUAUAGAUUAAAAAAAAAAAUUUUUUUAAAGACGGCCAAAAAGAAAGCAACAGAGGAUUGAGCAUCA
B2: chr16:20683585:20683586:+_ENSMUSG00000045983_ENSMUST00000044783|mus_mus|motif|central (ssRNA)
RNA: GGGAGUUCUACAGUCCGACGAUCUAUUGCUUCUGUUAACAUCUUCAACUUGAAUAACUCUCCAAUAAACUUGAUAUUCCCGGAAGAGCGCCGCCUAGCUAUGUCCCGGGCUUCUUCUAGCUCUUCUUUCAGGCGUCCCCGUUCCAACAGAGGAUUGAGCAUCA
B3: chr17:24706804:24706805:+_ENSMUSG00000032855_ENSMUST00000035565|mus_hu|FALSE|FALSE (ssRNA)
RNA: GGGAGUUCUACAGUCCGACGAUCGCAGCCGGGCACGAAGGUGGCCACCAGGGCAGGGCAGACAUUCUCAAAGCGGGCGCUGACACUGCCCCCAGGCCAGCGAGCCGUGGCCGUGGCGUUGGCACCAGAGUCCACCUGGAGCACCAACAGAGGAUUGAGCAUCA
B4: chr7:17149110:17149111:-_ENSMUSG00000058230_ENSMUST00000075845|mus_hu|FALSE|FALSE (ssRNA)
RNA: GGGAGUUCUACAGUCCGACGAUCAAUAUCCAUGUAUACAGAUUCCUCCAGCCACUGGUAGAAAUCCUCAUUCAUAAUAAAACUACGGGCCUCUUCCCAAGGCUUUCCGGGAGUUAUGAAAGGAGAAGUCUCCAGGUUUUCUUUCAACAGAGGAUUGAGCAUCA
B5: chr5:141234466:141234467:-_ENSMUSG00000000149_ENSMUST00000000153|mus_hu|FALSE|FALSE (ssRNA)
RNA: GGGAGUUCUACAGUCCGACGAUCUAAUAAAAAAGACAAUAAGGAUUAACAGUGAAAUUAAAAUUAAAAAAUACAAAAGCCUAAGGUUCUGGAGACAAAACUGACUAGAGUCUAUGUGUAGCCAAGUUGUGAAUGACAGUUUAGCAACAGAGGAUUGAGCAUCA
B6: chr5:141234466:141234467:-_ENSMUSG00000000149_ENSMUST00000000153|mus_hu|motif|central (ssRNA)
RNA: B5 RNA with U81G, A82G
B7: chr12:8504966:8504967:-_ENSMUSG00000054364_ENSMUST00000067384|mus_hu|FALSE|FALSE (ssRNA)
RNA: GGGAGUUCUACAGUCCGACGAUCACAAGUGUGGUCAGAAUGCUACUGUCGUAUGCAAAUGACGAGUGCAUUAAGUGUCAAACAAUGAAACAAUUGUGCAAAGAAUAAAAAAACAAAUUUUAGCCUUUAAAUAAAUCAAAUAACCAACAGAGGAUUGAGCAUCA
B8: 83879064_83879184_615_CDS_ENSMUSG00000030016_ENSMUST00000032088|mouse|control|control (ssRNA)
RNA: GGGAGUUCUACAGUCCGACGAUCUGGAGUUAUAUGAGACUCAUCAUCCCACCGACUACCAUGAGGCUUCCCCUUCUUUUGUUGUGCUUCAGGAAAAUCCAAUUUUUCUUUGGUUAAUCUUGGAUCGGUUCGGUGUUGAGUUACCAACAGAGGAUUGAGCAUCA
B9: chrX:20248820:20248821:+_ENSMUSG00000001924_ENSMUST00000001989|mus_mus|mus_mus_mus_hu_True|58_98 (ssRNA)
RNA: GGGAGUUCUACAGUCCGACGAUCGGCGAAGUCCGUCAUCACAAAGUCAGGUUCUGCCAGUGAGGCCACCAAGGAUUUAAAACUAAUCUUCUUAGGUACUUUGACCUGACUGACGAUGCCUCCACGGAUGUAGUCGGAGAAGUUCAACAGAGGAUUGAGCAUCA
B10: chr17:35253193:35253194:-_ENSMUSG00000024387_ENSMUST00000025246|mus_mus|FALSE|FALSE (ssRNA)
RNA: GGGAGUUCUACAGUCCGACGAUCGGCCUUUUCUUCCUUUAUUUCAUAUUCCCACCACAGUAACAAUUCCUUUAAUUUAAACUAAAAACCAUAGACUUCCUGAAAGGGUGGCAGCAGAGGAAUGGUGGUGUCACAGACAGAGGGCAACAGAGGAUUGAGCAUCA
B11: chr16:45382771:45382772:-_ENSMUSG00000022661_ENSMUST00000163230|mus_mus|mus_mus_mus_hu_True|18_98 (ssRNA)
RNA: GGGAGUUCUACAGUCCGACGAUCCUGGGUCAUGUUAUGGGCCCAAUGGACAGGGAGGGCAUGCUUCUCAAAAAAUGUGAGCUAUUGUCUAAGACUAACAAUAUUUAUCUAGCUAUAUAAAAAUAAGAAAUGAAUAAGUUAAGACAACAGAGGAUUGAGCAUCA
B12: chr16:45382771:45382772:-_ENSMUSG00000022661_ENSMUST00000163230|mus_mus|mus_mus_mus_hu_True|1_18 (ssRNA)
RNA: GGGAGUUCUACAGUCCGACGAUCCUGGGUCAUGUUAUAAGACAAAUGGACAGGGAGGGCAUGCUUCUCAAAAAAUGUGAGCUAUUGUCUAAGACUAACAAUAUUUAUCUAGCUAUAUAAAAAUAAGAAAUGAAUAAACAUUACCAACAGAGGAUUGAGCAUCA
B13: chr16:45382771:45382772:-_ENSMUSG00000022661_ENSMUST00000163230|mus_mus|mus_mus_mus_hu_True|1_48 (ssRNA)
RNA: B12 RNA with U87A, U117A, A121U, U123A, A124G, A125U, G126U
B14: chr16:45382771:45382772:-_ENSMUSG00000022661_ENSMUST00000163230|mus_mus|mus_mus_mus_hu_True|18_58 (ssRNA)
RNA: B11 RNA with G38A, G39A, C41A, C43A, G80A, U84C, G86C
B15: chr16:45382771:45382772:-_ENSMUSG00000022661_ENSMUST00000163230|mus_mus|mus_mus_mus_hu_True|18_18 (ssRNA)
RNA: B11 RNA with G38A, G39A, C41A, C43A
B16: chr16:45382771:45382772:-_ENSMUSG00000022661_ENSMUST00000163230|mus_mus|mus_mus_mus_hu_True|18_48 (ssRNA)
RNA: B11 RNA with G38A, G39A, C41A, C43A, U87A
B17: chrX:12734859:12734860:+_ENSMUSG00000031010_ENSMUST00000089302|mus_hu|motif|central (ssRNA)
RNA: GGGAGUUCUACAGUCCGACGAUCAUCACUGGCAGAGCCACGGACUACUUUCUUUGUGUGAAAUCCUGUAGUAAAGAGGAACCGGGCAGCAAGUUGAAUACUGAUCAUAGUGAUUUCUUCUGCUUCAGGCAACAGGUGAUCUUGCAACAGAGGAUUGAGCAUCA
B18: chr8:21961785:21961786:+_ENSG00000158863_ENST00000289921|hu_mus|FALSE|FALSE (ssRNA)
RNA: GGGAGUUCUACAGUCCGACGAUCCCAUGCAAAUGCCAAAGUGCAUUGAGUAUUGCCCAGCCUCUCAAACGAGUACAAAUCUCAAGUGUAGACCCACUCCACCAAGAUCUGCUCCUGUCCCACACCAGCACCCAUGUGUACUCACAACAGAGGAUUGAGCAUCA
B19: 131934741_131943559_139_3pUTR_ENSG00000108010_ENST00000331244|human|control|control (ssRNA)
RNA: GGGAGUUCUACAGUCCGACGAUCUUCUUUAGCUAACUCUGCCAUAACUUCGUUCAUCUGUGCACACUGUGGAGCCCAUGGUGCCCAGAAAUGGACCACAAGGAGGGACUUGGCUUUGAGGCGCAGCAGCUCCUCAAACUGCCCCAACAGAGGAUUGAGCAUCA
B20: 88753824_88753944_1043_CDS_ENSMUSG00000053333_ENSMUST00000065694|mouse|control|control (ssRNA)
RNA: GGGAGUUCUACAGUCCGACGAUCGGCAAAAUUACAGUCCUCCUUCCAGUCUAUGAUGCGGCAGAUGAACAGCGUGUUGGCAAAGUCUUUAGGUCGGGUCAUGAAGUCCUGGGGACAGUCCUUGAGAGGUACGUAAAUUCUAGGCAACAGAGGAUUGAGCAUCA
B21: chr5:108714581:108714582:-_ENSG00000198961_ENST00000361557|hu_hu|FALSE|FALSE (ssRNA)
RNA: GGGAGUUCUACAGUCCGACGAUCUGAAAGACCAGUGUAUGCCUCUGCCUCUCUGUUUUCCAACUCAAAUACUGUAUUGCCUAAUGAUUCCUGGUAUCUACUACCUUCCACGACUUCUGCAGAAAGUUGAAGAUGGUCAUUAUCCAACAGAGGAUUGAGCAUCA
B22: chr15:31520727:31520728:-_ENSMUSG00000022234_ENSMUST00000022842|mus_mus|FALSE|FALSE (ssRNA)
RNA: GGGAGUUCUACAGUCCGACGAUCAGUUUAUUCUUCAGAUUCUCCAGGCUUACGGAUGUCAUCAAUCUUCAGAAUCAUCCUAACCAUCUGGGUGGCAAGAGAGAUCUGCUGCUUUUUGCCAAUCAAGGUUUCUAUGACAUGCUGCAACAGAGGAUUGAGCAUCA

We go through 22 molecules from article PMC12136788.

Residue numbers refer to the chain shown, from its start. In all, about 24,000 sequences were measured (“enrichment r”: median about 0.99, highest 2% from about 3.7 on). This is one part of a sample in which the highest values are shown more often than they occur.

The test deals with T1, UNK ZnF1-3 (human, UniProt Q9C0B0 31-174).
T1 sequence: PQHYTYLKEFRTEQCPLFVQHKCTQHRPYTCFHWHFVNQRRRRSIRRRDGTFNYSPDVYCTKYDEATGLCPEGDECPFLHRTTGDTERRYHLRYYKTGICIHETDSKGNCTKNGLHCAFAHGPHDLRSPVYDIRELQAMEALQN
The test is described as follows: nsRBNS (natural sequence RNA bind-n-seq); RBNS binding buffer (assumed for nsRBNS): 25 mM Tris pH 7.5, 150 mM KCl, 3 mM MgCl2, 0.01% Triton X-100, 500 ug/ml BSA, 20 U/ml SUPERase-In, 4 C; UNK is unkempt and MSI1 is Musashi-1; names of the RNAs are library labels; protein concentration not given here; high values mean tight binding.
Molecule B1 yielded a binding signal of 3.64 enrichment R. Under B2 stands 0.438 enrichment R; under B3, 0.934 enrichment R. Under B4 stands 0.85 enrichment R.

For B5, the binding signal was 9.17 enrichment R.

Molecule B6 had a binding signal of 13.3 enrichment R.

On to B7, for which the binding signal was 2.25 enrichment R.

B8 yielded a binding signal of 0.468 enrichment R.

Regarding B9, the binding signal amounted to 0.876 enrichment R. In the case of B10 it was 1.66 enrichment R; in that of B11, 5.27 enrichment R; in that of B12, 2.42 enrichment R. B13 displayed a binding signal of 3.57 enrichment R. Under B14 stands 7.97 enrichment R.

Molecule B15 showed a binding signal of 5.7 enrichment R. Under B16 stands 5.66 enrichment R; under B17, 1.47 enrichment R. B18 had a binding signal of 1.22 enrichment R. In the case of B19 it was 0.775 enrichment R. The molecule B20 displayed a binding signal of 1.63 enrichment R. As to B21, the binding signal was 0.745 enrichment R. In the case of B22 it was 0.637 enrichment R.
